From PubChem BioAssay
Six1-Eya2 inh: inhibitors of human Six1/Eya2 interaction; Q15475+O00167; AlphaScreen GST-Six1/His-Eya2 binding, biochemical; active compounds read low; activity change, % (test concentration not listed); 0.56% of 360,000 active; AID 651725; in the data active = activity change below about -65%; inconclusive = mostly about -30% to -63%; note: % is set by controls: 0 for no effect and ±100 for the full control effect
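Compounds are tested against tagged Six1 and Eya2 proteins bridged by glutathione donor and nickel acceptor beads; after a one-hour incubation at 37 °C without light, AlphaScreen emission is recorded.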
BAZ2B block: inhibitors of human BAZ2B bromodomain. Q9UIF8. AlphaScreen BAZ2B-H3K14Ac peptide displacement. Potency, µM (doses to about 114 µM), inactives show at the top dose activity change, negative = inhibition, hits mostly inhibitors. 4.4% of 360,000 active. AID 504333; note: potency is the fitted concentration of half-maximal effect; % is set by controls: 0 for no effect and ±100 for the full control effect; nearly all actives have a fitted effect of over 60% in size
Target sequence (Q9UIF8 whole entry, looked up): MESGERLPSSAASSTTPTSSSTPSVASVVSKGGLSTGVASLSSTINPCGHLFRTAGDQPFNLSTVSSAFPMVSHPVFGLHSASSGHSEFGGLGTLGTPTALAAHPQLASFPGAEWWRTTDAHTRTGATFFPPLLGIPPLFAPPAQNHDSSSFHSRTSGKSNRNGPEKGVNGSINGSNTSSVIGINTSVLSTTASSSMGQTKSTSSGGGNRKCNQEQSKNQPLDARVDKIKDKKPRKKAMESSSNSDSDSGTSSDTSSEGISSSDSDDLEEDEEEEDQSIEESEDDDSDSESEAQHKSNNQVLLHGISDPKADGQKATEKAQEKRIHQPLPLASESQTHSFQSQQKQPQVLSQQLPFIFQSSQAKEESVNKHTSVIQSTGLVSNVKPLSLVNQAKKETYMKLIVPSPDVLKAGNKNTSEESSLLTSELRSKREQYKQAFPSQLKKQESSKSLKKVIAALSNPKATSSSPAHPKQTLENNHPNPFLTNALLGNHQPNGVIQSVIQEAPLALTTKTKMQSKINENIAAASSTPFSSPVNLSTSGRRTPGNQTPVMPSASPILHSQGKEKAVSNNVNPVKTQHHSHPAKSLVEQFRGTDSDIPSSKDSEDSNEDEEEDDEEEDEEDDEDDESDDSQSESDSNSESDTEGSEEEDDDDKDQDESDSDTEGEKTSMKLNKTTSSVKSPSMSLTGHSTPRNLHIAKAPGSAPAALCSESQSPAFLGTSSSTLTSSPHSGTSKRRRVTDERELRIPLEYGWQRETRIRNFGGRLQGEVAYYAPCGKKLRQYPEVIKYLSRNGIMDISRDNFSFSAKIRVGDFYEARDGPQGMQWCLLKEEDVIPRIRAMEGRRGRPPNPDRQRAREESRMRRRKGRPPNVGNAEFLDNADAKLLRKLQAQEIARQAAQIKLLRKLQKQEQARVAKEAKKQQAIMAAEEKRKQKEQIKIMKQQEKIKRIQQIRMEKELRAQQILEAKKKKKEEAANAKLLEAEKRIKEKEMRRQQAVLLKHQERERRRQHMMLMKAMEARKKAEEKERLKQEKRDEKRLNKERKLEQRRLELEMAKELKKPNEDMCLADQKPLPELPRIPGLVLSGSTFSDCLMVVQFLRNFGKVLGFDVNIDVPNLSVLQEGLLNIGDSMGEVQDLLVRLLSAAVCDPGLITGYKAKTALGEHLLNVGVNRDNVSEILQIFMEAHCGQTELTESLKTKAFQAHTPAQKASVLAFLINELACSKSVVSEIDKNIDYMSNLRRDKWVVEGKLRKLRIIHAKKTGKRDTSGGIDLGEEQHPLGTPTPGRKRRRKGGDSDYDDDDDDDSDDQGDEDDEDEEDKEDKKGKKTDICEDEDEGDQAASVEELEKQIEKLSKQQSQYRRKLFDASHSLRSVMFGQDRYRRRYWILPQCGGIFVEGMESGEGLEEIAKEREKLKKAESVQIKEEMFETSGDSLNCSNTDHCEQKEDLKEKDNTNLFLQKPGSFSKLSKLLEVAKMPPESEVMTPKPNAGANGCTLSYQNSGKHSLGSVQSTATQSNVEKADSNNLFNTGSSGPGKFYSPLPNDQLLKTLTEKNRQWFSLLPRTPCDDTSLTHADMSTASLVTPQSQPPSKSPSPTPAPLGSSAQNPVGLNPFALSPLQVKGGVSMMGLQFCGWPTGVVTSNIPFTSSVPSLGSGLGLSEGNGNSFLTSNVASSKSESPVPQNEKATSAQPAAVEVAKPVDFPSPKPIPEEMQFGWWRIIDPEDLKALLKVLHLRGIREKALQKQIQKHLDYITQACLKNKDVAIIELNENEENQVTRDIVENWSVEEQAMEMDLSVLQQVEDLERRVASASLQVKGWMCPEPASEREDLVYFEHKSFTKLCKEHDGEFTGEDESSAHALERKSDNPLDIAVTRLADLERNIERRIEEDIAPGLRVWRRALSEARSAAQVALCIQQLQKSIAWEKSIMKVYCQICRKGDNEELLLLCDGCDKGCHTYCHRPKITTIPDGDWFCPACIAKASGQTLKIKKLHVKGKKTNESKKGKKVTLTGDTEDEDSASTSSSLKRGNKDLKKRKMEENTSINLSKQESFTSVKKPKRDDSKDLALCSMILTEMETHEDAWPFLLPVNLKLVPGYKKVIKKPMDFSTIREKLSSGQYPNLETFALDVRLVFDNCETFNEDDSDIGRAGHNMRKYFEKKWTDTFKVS
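Protein-peptide AlphaScreen: BAZ2B 50 nM, b-H3K14Ac 50 nM, 1x PBS pH 7.4 + 0.01% Tween-20. Preincubation 30 min RT; cpd 30 min RT (top 110 uM); beads 20 min RT, light-protected.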
CtBP-E1A inh: CtBP/E1A binding inhibition. AlphaScreen GST-E1A/His-CtBP binding, 1536-well; active compounds read low. activity change, % (no concentration beside the values). 0.49% of 340,000 active. AID 651724; in the data active = activity change below about -65%; inconclusive = mostly about -30% to -63%; note: % is set by controls: 0 for no effect and ±100 for the full control effect
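GST-E1A and His-tagged CtBP (125 nM each as 5X stock) were preincubated with pin-transferred compound for 2 h at 37 °C in the dark, then glutathione donor and nickel acceptor beads were added for 1 h before AlphaScreen reading.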
G9a block: blocks human histone lysine methyltransferase G9a. Q96KQ7. G9a H3K9 monomethylation, AlphaScreen, 2 h. Potency, µM (series often up to 102 µM), for inactives: top-dose activity, negative = inhibition, hits mostly inhibitors. 8.8% of 350,000 active; note: potency is the fitted concentration of half-maximal effect; % is set by controls: 0 for no effect and ±100 for the full control effect; nearly all actives have a fitted effect of over 75% in size
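Compounds were preincubated with 20 nM G9a for 15 min, after which biotinylated H3K9 peptide (500 nM) and SAM (20 uM) started a 2 h room-temperature reaction. Monomethylated product was quantified by antibody-based AlphaScreen chemiluminescence.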
JMJD2A Tudor: inhibitors of human JMJD2A Tudor domain. O75164. AlphaScreen JMJD2A-Tudor / H3K4me3 peptide binding. Potency, µM (doses to about 114 µM), for inactives: top-dose activity change, negative = inhibition, hits mostly inhibitors. 4.4% of 390,000 active; note: potency is the fitted concentration of half-maximal effect; % is set by controls: 0 for no effect and ±100 for the full control effect; nearly all actives have a fitted effect of over 50% in size
HP1b binding inh: HP1-beta chromodomain-methylated histone interaction inhibition; Potency, µM (series often up to 114 µM), for the others: at the highest dose activity change, negative = inhibition, most hits filed as inhibitors; 0.56% of 390,000 active; AlphaScreen HP1-beta / biotin-H3K9me3 peptide binding; note: potency is the fitted concentration of half-maximal effect; nearly all actives have a fitted effect of over 70% in size
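Compound inhibition of the preformed complex between 50 nM HP1-beta and 50 nM biotinylated H3K9me3 peptide was read by AlphaScreen. Buffer was PBS pH 7.4 with 0.01% Tween-20. Incubations ran 30 min at room temperature, with 10 ug/mL donor/acceptor beads.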
* marks the source's active call; other numbers are inactive results; ? = inconclusive; . = not tested or not shown; ! = not active in a repeat; [ ] = remark or other dose. A selection: hits, their analogues and other compounds. The true share with any hit is near 10%. Unless noted, calls come from the whole dose curve; as a rule, active = well fitted inhibition curve with a large enough effect; inconclusive = small, poorly fitted or top-dose-only effect; inactive = no such curve, though single readings can be large or run the other way.

SMILES	Six1-Eya2 inh	BAZ2B block	CtBP-E1A inh	G9a block	JMJD2A Tudor	HP1b binding inh
CC1=C(c2ccc(C)c(C)c2)S(=O)(=O)N=C1N1CCC(C(=O)NCCc2ccco2)CC1	.	-17%	.	8%[59 µM]	-24%	?
CCCSC1=C(C#N)C(c2ccccc2C)CC(=O)N1 (centres undefined)	2	7%	2	25µM*	-8%	33%
Cc1ccc(C)c(N2CCN(C(=O)Cn3cnc4nc5c(cc4c3=O)CCCC5)CC2)c1	.	-26%	.	?	-27%	15%[57 µM]
CSCSC1=C(C#N)C(c2ccccc2Cl)C(C(C)=O)=C(C)N1 (centres undefined)	1	30%	-6	4µM*	-29%	59%
CCc1ccccc1NC(=O)C(C)n1c(=O)cc(C)c2c(C)nn(-c3ccccc3)c21 (centres undefined)	.	-6%	.	17%[59 µM]	-11%	-2%
CC1CCc2c(C(=O)NCc3ccco3)csc2C1 (centres undefined)	-11	-37%	0	56µM*	-6%	22%
CC1=CC(C)(C)N2C(=O)C(=O)c3cc(OC(=O)c4ccco4)cc1c32	-9	35µM*	-1	35µM*	35µM*	32µM*
COc1ccc(NC(=O)CN(C)C(=O)c2ccc3ccccc3n2)cc1	-11	.	-3	.	-20%	-10%
CCOC(=O)C1=C(C)NC(=O)NC1C (centres undefined)	0	3%	2	4%[12.7 µM]	-12%	10%
CN(C)CCCNc1nc(-c2ccccc2)nc2ccccc12	1	8%	2	79µM*	-16%	30%
S=C(NCCCn1ccnc1)Nc1ccc(Cl)cc1Cl	-2	50µM*	-2	-45%	-12%	23%
CCOC(=O)C1CCCN(C(=O)Cn2cnc3c2c(=O)n(C)c(=O)n3C)C1 (centres undefined)	1	3%	0	-33%	1%	36%
Cc1oc(-c2cccs2)nc1CS(=O)CC(=O)NCCc1ccccc1 (centres undefined)	-2	-25%	-1	50µM*	-26%	21%
Cc1nnc(N/N=C/c2cccc(C(F)(F)F)c2)n1N	?	?	?	21%	-1%	34%
CCOC(=O)c1cc(S(=O)(=O)Nc2ccc(C)cc2Cl)[nH]n1	.	79µM*	.	8.9µM*	-33%	13%[57 µM]
CC1=NN(c2nc(-c3ccc(C)cc3)cs2)C(=O)C1N=Nc1ccc2ccccc2c1 (centres undefined)	-20	?	-12	1µM*	?	-28%
O=C(CCCc1nc(-c2ccco2)no1)Nc1ccccc1[N+](=O)[O-]	.	?	.	?	-26%	15%
O=C(CN1CCN(c2ncccn2)CC1)NCc1ccc2c(c1)OCO2	-7	-18%	-2	8%	-6%	26%
COc1ccc(Nc2nnc(SCc3cc(=O)n4ccsc4n3)s2)cc1	-21	-2%[57.1 µM]	-27	4µM*	22µM*	-2%
COC(=O)c1cc(NC(=O)Cn2nc(-c3ccc(C)c(C)c3)ccc2=O)cc(C(=O)OC)c1	.	-7%	.	4%[59 µM]	-8%	?
CCCC(=O)NC(=S)Nc1ccc(N2CCN(C(=O)c3cccs3)CC2)cc1	?	?	?	40µM*	-27%	4%
CCCCC/C(C=O)=C/c1ccccc1	.	.	.	22%[59 µM]	.	.
CC(C)c1ccc(NC(=O)c2cc3c(=O)oc4ccccc4c3s2)cc1	.	-2%	.	7%[59 µM]	-14%	19%
Cc1[nH]c2ccc(F)cc2c1CCN(Cc1cccnc1)C(=S)NC(C)(C)C	-11	-37%	-6	-15%	-36%	32%
Cc1cccc(N2C(=O)C(O)=C(C(=O)c3cccs3)C2c2ccc(F)cc2)n1 (centres undefined)	3	?	.	?	-20%	21%
SMILES	Six1-Eya2 inh	BAZ2B block	CtBP-E1A inh	G9a block	JMJD2A Tudor	HP1b binding inh
Cc1ccc(C(=O)N/C(=C/c2ccco2)C(=O)N2CCOCC2)cc1	-5	0%	-11	?	5%	19%
Cc1cccc(C(=O)NCC(c2ccco2)N2CCc3ccccc32)c1 (centres undefined)	-23	?	-14	-5%[2.33 µM]	?	-14%
CC(C)c1nnc(NC(=O)C2CCN(C(=O)c3ccco3)CC2)s1	27	2%	6	32µM*	-3%	-4%
CCN(CC)c1ccc(NC(=O)C(C)C)cc1	-1	-3%	3	11µM*	?	5%
COc1ccc(CCNc2oc(COc3cccc(C)c3)nc2C#N)cc1OC	.	?	.	14µM*	?	?
COC(=O)c1c(NC(=O)COC(=O)c2ccc(NC(=O)CC#N)cc2)sc2c1CCCCC2	-24	45µM*	-5	-2%[59 µM]	45µM*	-17%
O=C(Cc1ccccc1Nc1c(Cl)cccc1Cl)OCO/N=[N+](\[O-])N1CCCC1	.	.	.	.	?	-8%
COc1ccc(-c2ccc(OC)cc2)cc1	3	44%	10	0%[59 µM]	6%	30%
CC(=O)NC(=S)Nc1ccc(NC(=S)NC(=O)c2cccs2)cc1	2	-6%	5	.	-29%	35%
CCc1ccc(-n2c(Cc3ccccc3)n[nH]c2=S)cc1	5	-27%	4	?	22µM*	10%
CC1(C)Cc2c(sc3ncnc(NN)c23)CO1	-17	79µM*	-29	19%	50µM*	20%
COc1cccc(CN2CC(C(=O)N(C)Cc3nc4ccc(F)cc4[nH]3)CCC2=O)c1 (centres undefined)	5	-3%	9	.	9%	35%
Cc1cc(C)cc(NC(=O)C(C)N2Cc3ccccc3C2=O)c1 (centres undefined)	.	2%	.	-3%[59 µM]	10%	24%
c1coc(-c2nnc(-c3ccco3)nn2)c1	?	20µM*	-18	20µM*	25µM*	45µM*
CCCCNc1nc2c(S(=O)(=O)c3ccc(C)cc3)nnn2c2ccsc12	.	-24%	.	-3%[59 µM]	-20%	18%
S=c1[nH]nc(-c2cccs2)n1/N=C/c1cn(-c2ccccc2)nc1-c1cccs1	-16	?	-9	.	?	-20%
Cc1nc(CC(=O)Nc2cc(Cl)ccc2C)cs1	.	-5%	.	-33%[59 µM]	-11%	34%
C=C1Cc2c(Cl)cc3[nH]c4c5c3c2[C@@]2(O)[C@@H]1C[C@@H]2C(C)(C)O[C@H]5[C@@H]1CC[C@@]2(O)[C@@]35O[C@@H]3[C@@H](O)[C@@H](C(=O)O)O[C@H]5CC[C@]2(C)[C@@]41C	.	.	.	24%[59 µM]	.	.
Cc1cc(C)nc(SCSc2nc(C)cc(C)n2)n1	11	7%	0	-16%[59 µM]	-7%	14%
COc1cc(/C=N/NC(=O)c2sc(N)c(C#N)c2C)ccc1O	-71*	0%	-83*	2%[12.7 µM]	-26%	48%
CN(C)c1ccc(S(=O)(=O)N2CCCCC2)cc1NC(=O)CN1C(=O)NC2(CCCC2)C1=O	9	10%	-1	14µM*	-17%	21%
COc1ccc(OC)c(C2c3c(-c4ccc(Br)cc4)n[nH]c3C(=O)N2c2ccc(Cl)cc2)c1 (centres undefined)	.	.	.	?	?	0%
O=C(COc1cccc([N+](=O)[O-])c1)N/N=C/c1ccco1	11	?	.	?	?	3%
